PubChem BioAssay AID1159580 (chemical genetic matrix, 2015)
About 2,000 (36%) of roughly 5,500 compounds were called active. About 18% were inconclusive and are not listed. Rule as the data show it: active = normalized growth mostly below about 0.91 (no sharp cut-off); inconclusive = no clear call, values can overlap the other calls; inactive = mostly above about 0.92. The list shows a part of the results.

Experiment: chemical genetic growth profiling, strain panel (AID 1159580);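 also: tested at 20 µM; growth read once vehicle control cultures reached saturation at 30 °C; 1 = growth at the plate median or of vehicle wells; lower values mean less growth of the strain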
Conditions: S. cerevisiae deletion strains, growth OD
[1] = locus YHR030C, strain SLT2, stronger effect = lower value
[2] = locus YHR079C, strain IRE1, stronger effect = lower value
[3] = locus YJL095W, strain BCK1, stronger effect = lower value
[4] = locus YJR066W, strain TOR1, stronger effect = lower value
[5] = locus YLR113W, strain HOG1, stronger effect = lower value
[6] = locus YNL183C, strain NPR1, stronger effect = lower value
[7] = locus YOR231W, strain MKK1, stronger effect = lower value
[8] = locus YPL256C, strain CLN2, stronger effect = lower value

Measured: normalized growth

N#CC(C(=O)Nc1cccc(C(F)(F)F)c1)C(=S)Nc1ccccc1Cl (stereo unspecified)
inactive: locus YAR019C, strain CDC15, stronger effect = lower value 0.992 | locus YDL017W, strain CDC7, stronger effect = lower value 0.985 | locus YDL028C, strain MPS1, stronger effect = lower value 1 | locus YDL108W, strain KIN28, stronger effect = lower value 0.99 | locus YDL132W, strain cdc53, stronger effect = lower value 0.976 | locus YDR052C, strain DBF4, stronger effect = lower value 1 | locus YDR054C, strain cdc34, stronger effect = lower value 0.98 | locus YER123W, strain YCK3, stronger effect = lower value 0.969 | locus YFL009W, strain cdc4, stronger effect = lower value 0.989 | locus YFL029C, strain CAK1, stronger effect = lower value 1 | locus YFR003C, strain YPI1, stronger effect = lower value 0.997 | locus YFR019W, strain FAB1, stronger effect = lower value 0.957 | locus YFR028C, strain CDC14, stronger effect = lower value 0.977 | locus YGR092W, strain DBF2, stronger effect = lower value 0.98 | [1] 0.957 | [2] 0.978 | locus YHR205W, strain SCH9, stronger effect = lower value 0.975 | locus YIL147C, strain SLN1, stronger effect = lower value 0.996 | [3] 0.914 | locus YJR016C, strain ILV3, stronger effect = lower value 0.978 | [4] 0.78 | locus YKL048C, strain ELM1, stronger effect = lower value 0.986 | locus YKL101W, strain HSL1, stronger effect = lower value 0.994 | locus YKL193C, strain SDS22, stronger effect = lower value 0.998 | locus YLR133W, strain CKI1, stronger effect = lower value 0.984 | locus YLR403W, strain SFP1, stronger effect = lower value 0.979 | locus YML070W, strain DAK1, stronger effect = lower value 0.966 | locus YMR001C, strain CDC5, stronger effect = lower value 0.995 | locus YMR205C, strain PFK2 (second series), stronger effect = lower value 0.991 | locus YMR277W, strain FCP1, stronger effect = lower value 0.98 | locus YNL006W, strain LST8, stronger effect = lower value 0.991 | locus YNL020C, strain ARK1, stronger effect = lower value 0.981 | locus YNL207W, strain RIO2, stronger effect = lower value 0.996 | locus YNL307C, strain MCK1 (second series), stronger effect = lower value 0.983 | locus YOL078W, strain AVO1, stronger effect = lower value 0.992 | locus YOL136C, strain PFK27, stronger effect = lower value 0.959 | locus YOR061W, strain CKA2, stronger effect = lower value 0.97 | [7] 1.01 | locus YOR329C, strain SCD5, stronger effect = lower value 0.997 | locus YPL153C, strain RAD53, stronger effect = lower value 0.963 | locus YPL204W, strain HRR25, stronger effect = lower value 0.963 | locus YPL209C, strain IPL1, stronger effect = lower value 1 | locus YPR025C, strain CCL1, stronger effect = lower value 0.993 | strain NNK1, stronger effect = lower value 1.02 | strain TSCII, stronger effect = lower value 0.996
active: locus YDL214C, strain PRR2, stronger effect = lower value 0.296 | locus YDR477W, strain SNF1, stronger effect = lower value 0.105 | locus YER133W, strain GLC7, stronger effect = lower value 0.143 | locus YGR040W, strain KSS1, stronger effect = lower value 0.147 | locus YGR052W, strain FMP48, stronger effect = lower value 0.396 | [5] 0.449 | [6] 0.191 | [8] 0.501 | locus YPR111W, strain DBF20, stronger effect = lower value 0.784

O=C1NCCN=C(c2ccccc2)c2ccccc21
inactive: locus YAL013W, strain DEP1, stronger effect = lower value 0.999 | locus YBR229C, strain ROT2, stronger effect = lower value 1 | locus YCL061C, strain MRC1, stronger effect = lower value 0.99 | locus YDL101C, strain DUN1, stronger effect = lower value 0.984 | locus YDL134C, strain PPH21, stronger effect = lower value 1.01 | locus YDR150W, strain NUM1, stronger effect = lower value 0.911 | locus YEL061C, strain CIN8, stronger effect = lower value 0.995 | locus YGR078C, strain PAC10, stronger effect = lower value 0.99 | [1] 1.03 | locus YHR087W, strain rtc3, stronger effect = lower value 0.999 | locus YJL187C, strain SWE1, stronger effect = lower value 0.997 | locus YJR043C, strain POL32, stronger effect = lower value 0.995 | locus YJR075W, strain HOC1, stronger effect = lower value 1.01 | locus YLR039C, strain RIC1, stronger effect = lower value 0.985 | locus YLR058C, strain SHM2 (second series), stronger effect = lower value 0.998 | locus YLR085C, strain ARP6, stronger effect = lower value 1.01 | locus YLR262C, strain YPT6, stronger effect = lower value 0.968 | locus YML094W, strain GIM5, stronger effect = lower value 0.98 | locus YMR219W, strain ESC1, stronger effect = lower value 0.999 | locus YMR263W, strain SAP30, stronger effect = lower value 0.973 | locus YMR307W, strain GAS1, stronger effect = lower value 0.994 | locus YNL153C, strain GIM3, stronger effect = lower value 0.99 | locus YNL298W, strain CLA4 (second series), stronger effect = lower value 1.01 | locus YNL322C, strain KRE1, stronger effect = lower value 0.994 | locus YNR030W, strain Alg12, stronger effect = lower value 1 | locus YOL006C, strain TOP1, stronger effect = lower value 1 | locus YPL055C, strain LGE1, stronger effect = lower value 0.956 | locus YPL241C, strain CIN2, stronger effect = lower value 0.976 | locus YPR135W, strain CTF4, stronger effect = lower value 1.01

CC(=O)c1ccc[nH]1
inactive: locus YAL021C, strain ccr4, stronger effect = lower value 1.01 | locus YAL026C, strain drs2, stronger effect = lower value 1 | locus YAL030W, strain snc1, stronger effect = lower value 0.997 | locus YBL061C, strain skt5, stronger effect = lower value 0.996 | locus YBR009C, strain hhf1, stronger effect = lower value 1.02 | locus YBR023C, strain chs3, stronger effect = lower value 0.998 | locus YBR171W, strain sec66, stronger effect = lower value 1.01 | locus YBR231C, strain swc5, stronger effect = lower value 1 | locus YBR279W, strain paf1, stronger effect = lower value 1.01 | locus YCL011C, strain gbp2, stronger effect = lower value 1 | locus YCL016C, strain dcc1, stronger effect = lower value 0.997 | locus YCL069W, strain vba3, stronger effect = lower value 1 | locus YCR088W, strain abp1, stronger effect = lower value 1.01 | locus YDL005C, strain med2, stronger effect = lower value 0.99 | locus YDL040C, strain nat1, stronger effect = lower value 0.998 | locus YDR001C, strain nth1, stronger effect = lower value 1 | locus YDR069C, strain doa4, stronger effect = lower value 1.01 | locus YDR137W, strain rgp1, stronger effect = lower value 0.98 | locus YDR159W, strain sac3, stronger effect = lower value 0.975 | locus YDR195W, strain ref2 0.979 | locus YDR297W, strain sur2, stronger effect = lower value 1.01 | locus YDR334W, strain swr1, stronger effect = lower value 0.995 | locus YDR335W, strain msn5, stronger effect = lower value 0.993 | locus YDR392W, strain spt3, stronger effect = lower value 1.01 | locus YEL003W, strain gim4, stronger effect = lower value 0.998 | locus YEL037C, strain rad23, stronger effect = lower value 1 | locus YEL061C, strain CIN8 (second series), stronger effect = lower value 1.01 | locus YER015W, strain faa2, stronger effect = lower value 1 | locus YER016W, strain bim1, stronger effect = lower value 0.995 | locus YER111C, strain swi4, stronger effect = lower value 0.994 | locus YER155C, strain BEM2 (second series), stronger effect = lower value 0.994 | locus YFR010W, strain ubp6, stronger effect = lower value 1 | locus YGL167C, strain pmr1, stronger effect = lower value 0.988 | locus YGL173C, strain kem1, stronger effect = lower value 0.998 | locus YGL227W, strain vid30, stronger effect = lower value 0.996 | locus YGL240W, strain doc1, stronger effect = lower value 1 | locus YGL253W, strain hxk2, stronger effect = lower value 1 | locus YHR013C, strain ard1, stronger effect = lower value 1.01 | locus YHR027C, strain rpn1, stronger effect = lower value 0.991 | [1] 1 | [2] 0.992 | locus YHR142W, strain chs7, stronger effect = lower value 1 | locus YJL092W, strain hpr5, stronger effect = lower value 0.992 | locus YJL095W, strain BCK1 (second series), stronger effect = lower value 0.988 | [3] 0.988 | locus YJL115W, strain asf1, stronger effect = lower value 0.993 | locus YJL129C, strain trk1, stronger effect = lower value 0.988 | locus YJL154C, strain vps35, stronger effect = lower value 0.996 | locus YJL164C, strain tpk1, stronger effect = lower value 1.01 | locus YJL166W, strain qcr8, stronger effect = lower value 1.01 | [4] 0.942 | locus YKL160W, strain elf1, stronger effect = lower value 1 | locus YKR026C, strain gcn3, stronger effect = lower value 0.998 | locus YKR091W, strain srl3, stronger effect = lower value 0.999 | locus YLL001W, strain dnm1, stronger effect = lower value 1.01 | locus YLL026W, stronger effect = lower value 1 | locus YLL041C, strain sdh2, stronger effect = lower value 1 | locus YLR027C, strain aat2, stronger effect = lower value 1 | [5] 1 | locus YLR221C, strain rsa3, stronger effect = lower value 1.01 | locus YLR258W, strain gsy2, stronger effect = lower value 1.01 | locus YLR262C, strain YPT6 (second series), stronger effect = lower value 1.03 | locus YLR320W, strain mms22, stronger effect = lower value 1 | locus YLR342W, strain FKS1, stronger effect = lower value 0.999 | locus YLR357W, strain rsc2, stronger effect = lower value 0.971 | locus YLR370C, strain arc18, stronger effect = lower value 0.994 | locus YLR384C, strain iki3, stronger effect = lower value 0.997 | locus YML120C, strain ndi1, stronger effect = lower value 1.01 | locus YMR058W, strain fet3, stronger effect = lower value 0.997 | locus YMR125W, strain sto1, stronger effect = lower value 0.997 | locus YMR129W, stronger effect = lower value 0.996 | locus YMR205C, strain PFK2, stronger effect = lower value 1.01 | locus YMR231W, strain pep5, stronger effect = lower value 1 | locus YNL071W, strain lat1, stronger effect = lower value 1 | [6] 0.902 | locus YNL209W, strain ssb2, stronger effect = lower value 1.01 | locus YNL248C, strain rpa49, stronger effect = lower value 0.98 | locus YNL322C, strain KRE1 (second series), stronger effect = lower value 0.986 | locus YNR049C, strain mso1, stronger effect = lower value 1.01 | locus YOR001W, strain rrp6, stronger effect = lower value 1 | locus YOR070C, strain gyp1, stronger effect = lower value 1.01 | locus YOR080W, strain dia2, stronger effect = lower value 1 | locus YOR083W, strain WHI5, stronger effect = lower value 1 | locus YOR106W, strain vam3, stronger effect = lower value 0.985 | [7] 1.02 | locus YOR265W, strain rbl2, stronger effect = lower value 1.02 | locus YOR270C, strain vph1, stronger effect = lower value 1.01 | locus YOR290C, strain snf2, stronger effect = lower value 0.992 | locus YPL051W, strain arl3, stronger effect = lower value 1.02 | locus YPL078C, strain atp4, stronger effect = lower value 1.01 | locus YPL106C, strain sse1, stronger effect = lower value 0.978 | locus YPL240C, strain hsp82, stronger effect = lower value 0.994 | [8] 0.99
